In the supplement of paper PMC10849652:
About 7,900 targets were measured; listed, in parts, are those with a hit and a random draw of the rest. About 0.6% of all pairs of compound and target were hits. Values without a mark were called inactive.

Assays:
Assay in all cases: log2 fold change, soluble protein after heating vs DMSO (PISA); higher = thermal stabilisation; K562 cells, 10 uM, 30 min; active = over 0.2 and 3.5 SD of the protein, either way, in both replicates (recomputed)
[1] = compound: COC1=CC=C(C=C1)CN2C=CC3=C2C=C(C=C3)C(=O)NO
Method in brief: (§1)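 K562 cells at 2×10^6 cells/mL were treated for 30 min with 10 μM compound, and aliquots were heated for 3 min over 48°C-58°C before pooling. Extraction used PBS with 0.5% NP-40 at 4°C, and soluble protein was the supernatant after 21,000xg for 90 min, measured by TMTpro 16plex LC-MS/MS with channel sums equalised. Thermal stability values, relative to control samples and from duplicates, are log2 fold changes.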

filanesib = compound: CON(C)C(=O)N1N=C(c2cc(F)ccc2F)S[C@@]1(CCCN)c1ccccc1 [filanesib]
Method in brief: as §1

zotarolimus = compound: CO[C@H]1C[C@@H]2CC[C@@H](C)[C@@](O)(O2)C(=O)C(=O)N2CCCC[C@H]2C(=O)O[C@H]([C@H](C)C[C@@H]2CC[C@H](n3cnnn3)[C@H](OC)C2)CC(=O)[C@H](C)/C=C(\C)[C@@H](O)[C@@H](OC)C(=O)[C@H](C)C[C@H](C)/C=C/C=C/C=C/1C [zotarolimus]
Method in brief: as §1

idasanutlin = compound: COc1cc(C(=O)O)ccc1NC(=O)[C@@H]1N[C@@H](CC(C)(C)C)[C@](C#N)(c2ccc(Cl)cc2F)[C@H]1c1cccc(Cl)c1F [idasanutlin]
Method in brief: as §1

alisertib = compound: COc1cc(Nc2ncc3c(n2)-c2ccc(Cl)cc2C(c2c(F)cccc2OC)=NC3)ccc1C(=O)O [alisertib]
Method in brief: as §1

[2] = compound: COc1cc2nc(-c3cc(F)ccc3O)nc(N[C@@H]3CNC[C@H]3C(C)(C)O)c2cc1OC
Method in brief: as §1

gefitinib = compound: COc1cc2ncnc(Nc3ccc(F)c(Cl)c3)c2cc1OCCCN1CCOCC1 [gefitinib]
Method in brief: as §1

[3] = compound: COc1cccc2cc(-c3nc([C@H]4CC[C@H](C(=O)O)CC4)n4ncnc(N)c34)[nH]c12
Method in brief: as §1

lapatinib = compound: CS(=O)(=O)CCNCc1ccc(-c2ccc3ncnc(Nc4ccc(OCc5cccc(F)c5)c(Cl)c4)c3c2)o1 [lapatinib]
Method in brief: as §1

pictilisib = compound: CS(=O)(=O)N1CCN(Cc2cc3nc(-c4cccc5[nH]ncc45)nc(N4CCOCC4)c3s2)CC1 [pictilisib]
Method in brief: as §1

Chain of UniProt Q9Y3X0 (Q9Y3X0 whole entry, looked up): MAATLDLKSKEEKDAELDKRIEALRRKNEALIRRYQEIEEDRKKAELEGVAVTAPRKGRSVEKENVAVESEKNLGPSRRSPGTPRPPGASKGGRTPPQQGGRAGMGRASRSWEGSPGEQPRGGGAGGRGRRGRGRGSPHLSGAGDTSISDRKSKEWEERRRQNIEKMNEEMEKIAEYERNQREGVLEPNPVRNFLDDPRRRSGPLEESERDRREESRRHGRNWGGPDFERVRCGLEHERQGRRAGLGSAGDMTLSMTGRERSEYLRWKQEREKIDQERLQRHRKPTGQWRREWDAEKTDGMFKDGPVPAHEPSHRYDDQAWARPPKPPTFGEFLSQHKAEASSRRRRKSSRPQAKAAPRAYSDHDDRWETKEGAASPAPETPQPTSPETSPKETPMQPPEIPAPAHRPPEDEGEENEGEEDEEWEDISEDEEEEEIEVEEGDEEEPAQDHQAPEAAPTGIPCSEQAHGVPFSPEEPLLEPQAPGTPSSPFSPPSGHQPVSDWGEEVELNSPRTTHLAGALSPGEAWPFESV
Chain of UniProt P46108 (P46108 whole entry, looked up): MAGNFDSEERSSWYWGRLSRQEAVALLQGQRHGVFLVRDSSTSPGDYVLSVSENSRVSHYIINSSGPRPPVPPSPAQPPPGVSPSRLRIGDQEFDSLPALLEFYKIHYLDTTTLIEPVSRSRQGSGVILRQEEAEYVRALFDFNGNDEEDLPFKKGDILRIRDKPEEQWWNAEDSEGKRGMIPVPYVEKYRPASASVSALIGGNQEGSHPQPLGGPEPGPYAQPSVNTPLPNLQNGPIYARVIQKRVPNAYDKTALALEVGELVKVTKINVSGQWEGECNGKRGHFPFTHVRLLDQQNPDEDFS
Chain of UniProt Q13111 (Q13111 whole entry, looked up): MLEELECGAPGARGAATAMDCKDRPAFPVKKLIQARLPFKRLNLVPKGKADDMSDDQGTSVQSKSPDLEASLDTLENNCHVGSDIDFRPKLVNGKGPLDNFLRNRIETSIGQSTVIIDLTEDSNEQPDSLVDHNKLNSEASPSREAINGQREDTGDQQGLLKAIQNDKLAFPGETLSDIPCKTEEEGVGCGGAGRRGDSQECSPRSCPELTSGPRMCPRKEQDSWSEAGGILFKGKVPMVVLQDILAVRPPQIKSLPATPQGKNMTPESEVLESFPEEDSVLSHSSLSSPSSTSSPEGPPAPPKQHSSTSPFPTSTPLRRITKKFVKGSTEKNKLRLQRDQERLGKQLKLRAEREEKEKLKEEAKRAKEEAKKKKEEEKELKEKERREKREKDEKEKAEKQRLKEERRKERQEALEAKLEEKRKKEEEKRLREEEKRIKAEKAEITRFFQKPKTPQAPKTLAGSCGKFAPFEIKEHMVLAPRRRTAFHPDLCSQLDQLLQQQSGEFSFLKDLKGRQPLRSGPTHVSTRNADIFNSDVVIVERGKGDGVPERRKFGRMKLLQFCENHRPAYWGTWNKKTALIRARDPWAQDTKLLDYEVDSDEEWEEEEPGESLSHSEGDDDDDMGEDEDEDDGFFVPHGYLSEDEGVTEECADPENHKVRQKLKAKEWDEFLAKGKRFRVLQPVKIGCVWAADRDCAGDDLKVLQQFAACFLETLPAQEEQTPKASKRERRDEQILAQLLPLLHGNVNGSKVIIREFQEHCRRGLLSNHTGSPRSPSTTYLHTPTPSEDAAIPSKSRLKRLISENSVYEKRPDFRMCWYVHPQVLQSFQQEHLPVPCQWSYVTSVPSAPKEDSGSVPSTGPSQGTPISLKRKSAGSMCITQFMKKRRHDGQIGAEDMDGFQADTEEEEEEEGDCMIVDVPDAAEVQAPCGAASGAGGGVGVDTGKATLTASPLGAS
Chain of UniProt P10606 (P10606 whole entry, looked up): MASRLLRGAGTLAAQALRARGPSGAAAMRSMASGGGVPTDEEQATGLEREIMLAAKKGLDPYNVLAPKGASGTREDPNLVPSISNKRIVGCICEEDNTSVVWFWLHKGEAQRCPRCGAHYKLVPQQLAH
Chain of UniProt Q96G23 (Q96G23 whole entry, looked up): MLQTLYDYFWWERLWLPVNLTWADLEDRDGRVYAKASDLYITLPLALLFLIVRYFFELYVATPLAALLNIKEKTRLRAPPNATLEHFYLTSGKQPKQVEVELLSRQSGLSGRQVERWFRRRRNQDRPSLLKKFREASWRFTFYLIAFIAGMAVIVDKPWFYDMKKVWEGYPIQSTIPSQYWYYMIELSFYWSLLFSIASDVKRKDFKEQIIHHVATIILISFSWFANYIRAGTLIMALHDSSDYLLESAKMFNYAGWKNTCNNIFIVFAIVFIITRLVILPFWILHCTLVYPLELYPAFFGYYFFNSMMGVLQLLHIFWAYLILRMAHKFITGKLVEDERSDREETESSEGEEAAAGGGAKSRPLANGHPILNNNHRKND
Chain of UniProt P08962 (P08962 whole entry, looked up): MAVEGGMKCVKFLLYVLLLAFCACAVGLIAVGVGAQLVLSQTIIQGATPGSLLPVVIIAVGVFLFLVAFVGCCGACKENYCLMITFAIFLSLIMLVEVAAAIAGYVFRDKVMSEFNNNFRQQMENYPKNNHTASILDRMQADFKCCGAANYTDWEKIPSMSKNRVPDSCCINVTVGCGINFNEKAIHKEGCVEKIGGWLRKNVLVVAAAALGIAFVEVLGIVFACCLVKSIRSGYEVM
Chain of UniProt P41208 (P41208 whole entry, looked up): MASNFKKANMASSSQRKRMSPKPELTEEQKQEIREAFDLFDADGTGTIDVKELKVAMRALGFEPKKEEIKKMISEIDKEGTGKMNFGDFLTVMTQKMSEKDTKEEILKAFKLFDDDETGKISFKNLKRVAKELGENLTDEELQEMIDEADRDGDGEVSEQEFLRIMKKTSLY
Chain of UniProt Q9NYV4 (Q9NYV4 whole entry, looked up): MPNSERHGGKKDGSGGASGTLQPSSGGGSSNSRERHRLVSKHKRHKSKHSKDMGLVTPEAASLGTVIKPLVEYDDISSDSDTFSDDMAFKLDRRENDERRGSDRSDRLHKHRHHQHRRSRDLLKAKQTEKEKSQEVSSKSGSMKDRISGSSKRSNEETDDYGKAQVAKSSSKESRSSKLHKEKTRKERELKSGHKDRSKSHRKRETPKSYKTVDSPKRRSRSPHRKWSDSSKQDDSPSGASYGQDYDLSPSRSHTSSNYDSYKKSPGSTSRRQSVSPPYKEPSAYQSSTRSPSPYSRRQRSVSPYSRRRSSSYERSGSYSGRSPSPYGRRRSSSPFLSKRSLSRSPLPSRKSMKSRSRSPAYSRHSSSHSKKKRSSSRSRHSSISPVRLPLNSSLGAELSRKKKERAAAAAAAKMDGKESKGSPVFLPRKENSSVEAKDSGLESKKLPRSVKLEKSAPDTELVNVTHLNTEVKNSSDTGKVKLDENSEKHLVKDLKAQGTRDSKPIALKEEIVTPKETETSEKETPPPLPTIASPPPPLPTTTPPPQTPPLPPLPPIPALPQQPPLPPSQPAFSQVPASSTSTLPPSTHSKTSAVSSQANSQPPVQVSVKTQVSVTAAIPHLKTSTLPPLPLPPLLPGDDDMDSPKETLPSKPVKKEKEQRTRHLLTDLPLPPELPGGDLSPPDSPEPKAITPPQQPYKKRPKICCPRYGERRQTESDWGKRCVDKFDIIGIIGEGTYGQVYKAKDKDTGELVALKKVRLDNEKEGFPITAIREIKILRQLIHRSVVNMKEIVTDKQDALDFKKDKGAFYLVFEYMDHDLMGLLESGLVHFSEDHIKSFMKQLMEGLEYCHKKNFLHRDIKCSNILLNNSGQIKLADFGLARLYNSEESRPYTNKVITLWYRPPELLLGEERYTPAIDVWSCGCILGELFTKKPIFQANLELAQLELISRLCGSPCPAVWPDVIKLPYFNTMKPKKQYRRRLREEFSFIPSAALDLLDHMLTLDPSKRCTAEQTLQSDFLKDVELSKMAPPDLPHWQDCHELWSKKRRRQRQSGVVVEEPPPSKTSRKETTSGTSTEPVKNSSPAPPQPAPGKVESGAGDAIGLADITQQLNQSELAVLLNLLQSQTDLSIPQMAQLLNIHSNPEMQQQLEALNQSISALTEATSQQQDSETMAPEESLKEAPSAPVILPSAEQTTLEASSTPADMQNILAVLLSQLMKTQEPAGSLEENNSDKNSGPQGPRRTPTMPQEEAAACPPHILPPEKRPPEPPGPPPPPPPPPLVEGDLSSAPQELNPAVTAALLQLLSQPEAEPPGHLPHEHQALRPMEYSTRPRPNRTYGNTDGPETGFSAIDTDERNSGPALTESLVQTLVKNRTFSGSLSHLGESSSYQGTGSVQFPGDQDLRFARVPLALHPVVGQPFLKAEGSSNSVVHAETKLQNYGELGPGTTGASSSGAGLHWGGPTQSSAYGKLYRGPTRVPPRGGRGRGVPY
Chain of UniProt Q8WUX2 (Q8WUX2 whole entry, looked up): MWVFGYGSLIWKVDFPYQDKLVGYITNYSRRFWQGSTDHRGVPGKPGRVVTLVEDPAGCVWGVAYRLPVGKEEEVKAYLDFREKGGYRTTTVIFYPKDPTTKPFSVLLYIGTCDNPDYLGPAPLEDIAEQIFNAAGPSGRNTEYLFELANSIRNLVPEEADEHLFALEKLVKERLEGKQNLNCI
Chain of UniProt O75909 (O75909 whole entry, looked up): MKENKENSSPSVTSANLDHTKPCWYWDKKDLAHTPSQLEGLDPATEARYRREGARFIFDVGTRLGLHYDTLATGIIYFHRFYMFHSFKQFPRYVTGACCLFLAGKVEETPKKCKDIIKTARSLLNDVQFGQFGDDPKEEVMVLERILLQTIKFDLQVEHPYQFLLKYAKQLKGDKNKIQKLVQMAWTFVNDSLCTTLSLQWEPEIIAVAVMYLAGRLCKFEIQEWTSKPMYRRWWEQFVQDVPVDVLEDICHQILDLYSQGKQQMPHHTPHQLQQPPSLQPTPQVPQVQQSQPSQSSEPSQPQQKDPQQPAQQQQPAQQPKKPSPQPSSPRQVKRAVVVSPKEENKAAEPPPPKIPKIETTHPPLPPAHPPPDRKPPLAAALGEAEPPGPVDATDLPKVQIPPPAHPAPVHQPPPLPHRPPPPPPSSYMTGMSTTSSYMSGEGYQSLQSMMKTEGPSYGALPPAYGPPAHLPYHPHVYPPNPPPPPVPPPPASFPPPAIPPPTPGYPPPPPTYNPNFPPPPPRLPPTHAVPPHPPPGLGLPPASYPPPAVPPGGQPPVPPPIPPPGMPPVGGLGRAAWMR

Target | log2 fold change [1] | log2 fold change (filanesib) | log2 fold change (zotarolimus) | log2 fold change (idasanutlin) | log2 fold change (alisertib) | log2 fold change [2] | log2 fold change (gefitinib) | log2 fold change [3] | log2 fold change (lapatinib) | log2 fold change (pictilisib)
CCNK isoform 4 (UniProt O75909) | -0.067 | 0.177 | 0.163 | 0.061 | -0.013 | -0.021 | -0.014 | 0.024 | 0.066 | -0.033
CLCN7 (UniProt P51798) | 0.112 | -0.294 (active) | 0.008 | -0.006 | -0.084 | -0.077 | -0.144 | 0.023 | -0.011 | –
CCAR2 isoform 2 (UniProt Q8N163) | -0.038 | 0.024 | 0.063 | -0.065 | -0.072 | -0.187 | -0.03 | -0.042 | 0.04 | -0.034
CLPTM1L (UniProt Q96KA5) | -0.053 | -0.114 | -0.095 | -0.141 | -0.032 | -0.08 | -0.007 | 0.065 | -0.02 | –
CDK12 (UniProt Q9NYV4) | -0.019 | 0.463 | -0.072 | 0.303 | 0.062 | -0.226 | 0.005 | -0.03 | 0.134 | -0.018
CHCHD2 (UniProt Q9Y6H1) | 0.101 | 0.026 | -0.024 | -0.457 (active) | 0.053 | -0.002 | -0.028 | -0.155 | -0.024 | 0.031
CD63 (UniProt P08962) | -0.053 | -0.336 (active) | -0.01 | -0.051 | -0.069 | -0.031 | -0.076 | 0.096 | -0.002 | 0.032
CERS2 (UniProt Q96G23) | -0.045 | -0.117 | -0.062 | -0.047 | -0.129 | -0.107 | -0.095 | -0.005 | -0.03 | -0.262 (active)
CDKN1B (UniProt P46527) | 0.085 | -0.02 | -0.007 | -0.033 | 0.068 | 0.104 | 0.124 | -0.076 | -0.03 | -0.02
CDC37L1 (UniProt Q7L3B6) | -0.027 | 0.047 | -0.057 | -0.031 | -0.009 | -0.106 | 0.029 | -0.037 | 0.034 | -0.051
CCDC9 (UniProt Q9Y3X0) | 0.057 | 0.021 | -0.11 | 0.018 | -0.035 | 0.02 | -0.078 | -0.021 | 0.003 | -0.015
CHAC2 (UniProt Q8WUX2) | -0.007 | -0.032 | 0.066 | -0.019 | 0.026 | -0.061 | -0.03 | 0.06 | 0.029 | 0.077
CAVIN1 (UniProt Q6NZI2) | -0.012 | 0.109 | 0 | 0.15 | -0.098 | -0.107 | -0.1 | -0.159 | 0.089 | -0.094
CRK (UniProt P46108) | 0.072 | 0.008 | 0.144 | 0.061 | -0.107 | 0.011 | -0.006 | 0.025 | 0.012 | 0.043
CHERP (UniProt Q8IWX8) | 0.04 | 0.266 | 0.051 | 0.063 | 0.002 | -0.227 | -0.02 | 0.002 | -0.023 | 0.038
CHKA (UniProt P35790) | -0.021 | 0.02 | -0.148 | -0.009 | -0.032 | 0.065 | -0.016 | 0.004 | -0.013 | 0.041
COX5B (UniProt P10606) | 0.012 | 0.212 | 0.094 | 0.019 | -0.103 | 0.004 | 0.011 | 0.015 | -0.038 | -0.04
CSE1L (UniProt P55060) | 0.024 | -0.1 | 0.027 | -0.135 | -0.059 | 0.005 | -0.018 | -0.019 | -0.036 | -0.015
C4A (UniProt P0C0L4) | 0.042 | 0.014 | -0.615 (active) | 0.068 | -0.005 | 0.001 | -0.198 | 0.175 | -0.078 | -0.291
CETN2 (UniProt P41208) | -0.114 | 0.225 | -0.067 | 0.042 | -0.112 | 0.141 | 0.019 | 0.028 | -0.207 | 0.028
CHAF1A (UniProt Q13111) | -0.149 | 0.143 | -0.145 | 0.05 | 0 | 0.007 | 0.169 | 0.004 | 0.169 | 0.031
CDCA2 (UniProt Q69YH5) | 0.278 | -0.036 | -0.04 | 0.018 | 0.585 | -0.079 | 0.109 | -0.011 | 0.204 | -0.127
COX7B (UniProt P24311) | 0.112 | 0.028 | -0.003 | -0.012 | 0.038 | -0.018 | 0.023 | 0.094 | -0.009 | -0.039
CHST10 (UniProt O43529) | -0.11 | 0.021 | 0.088 | 0.062 | -0.014 | -0.073 | -0.071 | 0.088 | 0.058 | 0.027
COCH (UniProt O43405) | -0.018 | 0.024 | -0.018 | 0.077 | -0.063 | -0.144 | 0.131 | -0.078 | 0.049 | 0.001
CDC42EP1 (UniProt Q00587) | -0.139 | -0.07 | 0.014 | 0 | 0 | -0.492 (active) | 0.087 | -0.057 | -0.015 | -0.143
CNOT7 (UniProt Q9UIV1) | -0.032 | 0.012 | 0.018 | -0.008 | -0.011 | 0.233 | 0.134 | -0.067 | -0.036 | 0.001
C9orf72 (UniProt Q96LT7) | -0.06 | -0.054 | -0.115 | -0.026 | 0.062 | -0.013 | -0.034 | -0.062 | 0.062 | -0.015
C19orf53 (UniProt Q9UNZ5) | -0.225 | 0.375 | 0.042 | 0.209 | -0.086 | -0.067 | -0.045 | -0.167 | 0.184 | -0.073
CPSF6 isoform 2 (UniProt Q16630) | -0.03 | 0.036 | 0.016 | 0.034 | -0.046 | 0.063 | 0.023 | 0.025 | -0.016 | 0.055
